The values that follow come from PubChem BioAssay AID686979 (National Center for Advancing Translational Sciences (NCATS), 2013).

Structures are written as SMILES. In all, about 420,000 compounds went through this assay and about 50,000 (12%) were called active. Roughly 26% stayed inconclusive and do not appear here. Calls come from the whole dose curve; as a rule, active = well fitted inhibition curve with a large enough effect; inconclusive = small, poorly fitted or top-dose-only effect; inactive = flat fitted curve, though single readings scatter. The entries come from a sample that favours actives as a whole. Entries that show only a call come without a potency.
Potency is the fitted concentration of half-maximal effect.

This experiment is described as follows: qHTS for Inhibitors of human tyrosyl-DNA phosphodiesterase 1 (TDP1): qHTS in cells in presence of CPT. Note: nearly all actives have a fitted effect of over 55% in size. Conditions: chicken DT40 Tdp1-/-;hTDP1 cells + 20 nM CPT, ATP luminescence, 48 h; series mostly up to 46.2 µM. In short, it runs like this:
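Chicken DT40 Tdp1-/- cells complemented with human TDP1, 400 cells/well, exposed to compounds plus 20 nM camptothecin for at least 48 h at 37 C; viability read as ATP content by CellTiter-Glo luminescence.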
For orientation: Quantitative high-throughput screening tests each substance at several concentrations.
On to `O=C(O)Cn1c(Cc2ccccc2)nc2ccccc21`, for which the Potency result is “inactive”.
As to `COc1cc(OC)c(NC(=O)c2cnc(N3CCCC3)nc2C)cc1Cl`, the Potency result was “inactive”.
In the case of `CC(Nc1nc(N2CCN(CCO)CC2)nc2ccccc12)c1ccccc1` (stereo not given), the Potency entry is “inactive”.
Take `C=CCNC(=O)COC(=O)CNC(=O)c1cc(Cl)cc([N+](=O)[O-])c1`: the Potency result is “inactive”.
To `CCOc1ccc2nc(N3CCCC(C(=O)Nc4cc(C)ccc4C)C3)sc2c1` (stereo not given) belongs 23.1 µM (active); to `CCOc1ccc(-c2nc(C)sc2CC(=O)O)cc1`, “inactive”.
In the case of `COc1ccc(OCCC(=O)c2ccc(OC)cc2)cc1`, the Potency was 2.59 µM (active).
Turning to `CCOC(=O)c1cnc2nc(SCc3ccccc3Cl)[nH]n2c1=O`, the Potency result was “inactive”.
Regarding `CC1(C)C2CC=C(/C=N/NC(=O)C3CC3)C1C2` (stereo not given), the Potency result is “inactive”.
Regarding `O=C(CSc1ncnc2sccc12)NC1CCS(=O)(=O)C1` (stereo not given), the Potency result is “inactive”.
To `CCN(CC)CCN1C(=O)C(=O)/C(=C(/O)c2ccc(OC)c(OC)c2)C1c1ccccn1` (stereo not given) belongs “inactive”.
`CCN(CC)S(=O)(=O)c1ccc(N2CCOCC2)c(NC(=O)C2COc3ccccc3O2)c1` (stereo not given): the Potency was 18.4 µM (active).
In the case of `CCCc1c(C)nc2scc(-c3ccc(Cl)cc3)n2c1=O`, the Potency entry is “inactive”.
As for `COc1cc(OC)c2ccc(=O)oc2c1C(CCN1CCN(c2ccccc2)CC1)c1ccc2c(c1)OCO2` (stereo not given), the Potency was 23.1 µM (active).
For the compound `C=CC1=C(C(=O)O)N2C(=O)[C@@H](NC(=O)/C(=N/OCC(=O)O)c3csc(N)n3)[C@H]2SC1`, the Potency entry was “inactive”.
For `CCOc1ccc(OCC)c(NS(=O)(=O)c2ccc3[nH]c(=O)ccc3c2)c1` the value was “inactive”; for `Cc1ccccc1OCCC(=O)OCC(=O)NCCc1ccc(S(N)(=O)=O)cc1`, “inactive”.
For `COc1ccc(NC(C)=O)cc1NC(=O)CN1CCN(C2c3ccccc3-c3ccccc32)CC1` the value was “inactive”.
For `C/C(=N\OCC(=O)Nc1ccc(Br)cc1)c1cccs1` the value was “inactive”; for `Cc1ccc(C2CC(c3cccc(C)c3)n3nc(N)nc3N2)cc1` (stereo not given), “inactive”.
As to `Cc1cc(C)n(-c2ccc(NC(=O)C3CCCCN3C(=O)c3cccs3)cc2)n1` (stereo not given), the Potency result is “inactive”.
In the case of `Cc1cc2c(cc1C)N(Cc1ccccc1)C1=NCCCN12`, the Potency is 13 µM (active).
To `CC(=O)NN1C(=O)c2ccccc2NC1c1ccccc1` (stereo not given) belongs “inactive”.
To `O=c1cc(CO)oc(C(Nc2cccc(C(F)(F)F)c2)c2ccccn2)c1O` (stereo not given) belongs “inactive”; to `CCc1ccc2ncc3c(-c4ccc(C)cc4)nn(CC(=O)NCc4ccccc4)c3c2c1`, “inactive”; to `CCc1ccc(Nc2nn3c(=O)c4cc5c(cc4nc3s2)OCO5)cc1`, “inactive”.
For `COc1ccc2c(C(=O)c3ccc(C)cc3)n(CCC(N)=O)[n+]([O-])c2c1` the value was “inactive”.
Turning to `Cc1nc(-c2ccccc2)sc1C(=O)/C=C/N(C)C`, the Potency was 23.1 µM (active).
Regarding `N#Cc1cccc(Nc2c3c(nc4ccccc24)CCCC3)c1`, the Potency is 18.4 µM (active).
Regarding `O=C(Nc1nccs1)C1CCCN1S(=O)(=O)c1cccc2cccnc12` (stereo not given), the Potency entry is “inactive”.
Take `COc1ccc(NC(=O)C(c2ccccc2)N2Cc3ccccc3C2=O)cc1` (stereo not given): the Potency entry is “inactive”.
For `OC(CN1C2=NCCCN2c2ccccc21)c1ccc(Br)cc1` (stereo not given) the value was “inactive”.
Turning to `COc1ccc(-c2[nH]ncc2CN(C)Cc2c(C)n[nH]c2C)c(OC)c1`, the Potency entry is “inactive”.
In the case of `COc1cccc(-n2c(SCC(=O)NC3CCS(=O)(=O)C3)nc3ccccc3c2=O)c1` (stereo not given), the Potency result is “inactive”.
With `CN(C)C(CNC(=O)c1cc2ccccc2o1)c1ccccc1` (stereo not given), the Potency result is “inactive”.
Turning to `CC(C)c1cc(C(=O)O)n[nH]1`, the Potency entry is “inactive”.
To `COc1ccc(S(=O)(=O)N2CCCCC2)cc1C(=O)NC1CCS(=O)(=O)C1` (stereo not given) belongs “inactive”; to `Cc1cc(C)cc(NC(=O)NC2CCN(CC(=O)Nc3cccc(Cl)c3C)CC2)c1`, “inactive”; to `Cc1cc(N=Nc2ccc3ccccc3c2)ccc1O`, “inactive”.
To `Cc1oc2c(c1C(=O)N1CCOCC1)C(=O)c1ccccc1C2=O` belongs 2.59 µM (active); to `CCOC(=O)c1ccccc1NC(=O)c1sc2nc(-c3ccc(F)cc3)cn2c1C`, “inactive”.
For `CCCC(=O)N1CCN(c2nc3c(OC)ccc(C)c3s2)CC1` the value was “inactive”; for `Cc1cccc(OCC(=O)NCCCNC(=O)c2ccccn2)c1`, “inactive”; for `CCc1nn(CCCC(=O)Nc2ccc(C)cc2C)c(=O)c2cc3occc3n12`, “inactive”.
Consider `Cc1cc(NC(=O)[C@H](C)NC(=O)c2ccco2)ccc1Br`, for which the Potency result was “inactive”.
To `C/C(N)=C(/C#N)C(=O)COC(=O)C1CCN(C(=O)c2ccc(Cl)cc2)CC1` belongs “inactive”.
To `CCOc1ccc(CCNC(=O)c2c(C)oc3ncn(C)c(=O)c23)cc1` belongs “inactive”; to `O=C(CS(=O)(=O)c1cn(Cc2cccc(F)c2)c2ccccc12)N1CCCCC1`, “inactive”.
Take `CCCc1nc2ccccc2c(=O)n1/N=C/c1ccc(O)c(O)c1`: the Potency was 11.6 µM (active).
For `Cc1ccc(NC(=O)C(c2ccccc2)N2CCN(C(=O)c3ccco3)CC2)cc1` (stereo not given), the Potency entry is “inactive”.
For `CC1CC(C)CN(S(=O)(=O)c2cccc(C(=O)N3C(=O)c4cccc(N)c4C3=O)c2)C1` (stereo not given), the Potency entry was “inactive”.
For `O=C1CC(c2ccccc2)=NN1c1ccc([N+](=O)[O-])cc1`, the Potency was 16.4 µM (active).
As to `CCOC(=O)C(C)Oc1cccc2c(=O)n(CC(=O)N3CCc4ccccc43)ccc12` (stereo not given), the Potency result is “inactive”.
`CCCCNC(=O)C1(O)c2ccccc2NC(=O)N1c1ccc(Cl)cc1` (stereo not given): the Potency result was “inactive”.
To `COc1ccc(CC(=O)NCc2nnc(SCC(=O)Nc3ncc(C)s3)n2C)cc1` belongs 16.4 µM (active); to `O=C(Cc1ccccc1)Nc1c(Cl)ccc2nsnc12`, “inactive”; to `COc1ccc(-n2c(-c3ccc(OC)c(OC)c3)n[nH]c2=S)cc1`, “inactive”.
For `COC(=O)c1ccc(COC(=O)CNC(=O)c2cccc(OC)c2)o1` the value was “inactive”.
For `Cc1c(NC(=O)c2cc(=O)c3ccccc3o2)c(=O)n(-c2ccccc2)n1C` the value was “inactive”; for `Cc1ccc2[nH]c3c(=O)n(CC(=O)NCCc4ccc(Cl)cc4)ncc3c2c1`, “inactive”.
With `Cc1ccc(O)c(/C=N/NC(=O)COc2ccc3c(C)cc(=O)oc3c2)c1`, the Potency was 20.6 µM (active).
As to `COc1ccccc1NC(=O)C1CCCN(c2cc(C)nc3ncnn23)C1` (stereo not given), the Potency entry was “inactive”.
For `Cc1cccc(-n2nc3c(c2NC(=O)c2cc4ccccc4o2)CS(=O)(=O)C3)c1` the value was “inactive”; for `Cc1ccccc1CN1CCC(CNC(=O)c2cc3ccc4cccnc4c3[nH]2)CC1`, 16.4 µM (active).
For `Cc1ccc(Nc2nc(Cl)c(C=O)s2)cc1`, the Potency was 18.4 µM (active).
To `COc1ccc(-c2nnc(SC(C)C(=O)NC3CC3)o2)cc1` (stereo not given) belongs “inactive”.
`COc1ccccc1C1C(C(=O)N2CCCCC2)=C(C)Nc2nc3ccccc3n21` (stereo not given): the Potency result was “inactive”.
For the compound `O=C(COc1ccccc1[N+](=O)[O-])N/N=C/c1ccc[nH]1`, the Potency result was “inactive”.
To `O=C(C=CC(=O)Nc1ccc(F)cc1F)Nc1ccc(F)cc1F` belongs “inactive”; to `CCC(CO)Oc1cc(NC(=O)c2cccc(F)c2)c2ncn(C(C)C)c2c1` (stereo not given), “inactive”.
